Here are results for 14 compounds from PubChem BioAssay (NCI).

About 83,000 compounds went through this panel and 20% of them were active in at least one assay; those are over-represented in the sample as a whole.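 How to read the values: 0–100, growth inhibition (40 = 60% inhibited); 0, no net growth; -100 to 0, cell death (-40 = 40% of starting cells died; -100 = all dead).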 Unmarked numbers belong to inactive results. Activity calls are given as the source filed them. Rule for the calls: active = growth percent below 10; inactive = the rest.

Holding throughout (assay): NCI-60 one-dose screen, 48 h (100 = growth as untreated, 0 = no growth, -100 = all killed)
What all share (conditions): 10 µM unless noted

The test system of assay [1] is NCI-H23 lung.
Assay [2] deals with NCI-H226 lung.
In assay [3] the test system is NCI-H322M lung.
The subject of assay [4] is HOP-62 NSCLC.
Assay [5] deals with NCI-H460 lung.
In assay [6] the test system is NCI-H522 lung.
Assay [7] concerns A549/ATCC NSCLC.
For assay [8], the system named is 786-0 renal.
Assay [9] deals with COLO 205 colon.

In the case of `CCCCCCCS(=O)(=O)N1CCCC(C(=O)Nc2nc3ccc(NC(=O)c4ccc(F)c(OC)c4F)cc3s2)C1` (stereo unspecified), the growth in assay [1] is 27.3%; in [2], 31.8%; in assay [3], 77.7%; in assay [4], 60.8%; in assay [5], 69.7%; in assay [6] it was 24.7%. The growth is 60.5% in assay [7], 50% in [8] and 82.9% in assay [9].
With `CC12CC[C@@H]3[C@]4(C)COC(c5cn[nH]c5-c5ccc(Cl)cc5)O[C@@H]4CC[C@@]3(C)[C@@H]1CC(C1=CCOC1=O)O2` (stereo partly specified), the growth in assay [1] was 51.9%; in [2] it was 45.5%; in [3], 58.2%; in assay [4], 62.7%; in assay [5] it was 29.8%; in assay [6], 20.9%. The growth was 34% in assay [7], 57.1% in assay [8] and 10.3% in [9].
Turning to `Cc1ccc(/C=C/c2n(Cc3ccc4ccccc4c3)c3ccccc3[n+]2Cc2ccc3ccccc3c2)cc1`, the growth in assay [1] is -92.4% (active); in [2], -27.4% (active); in assay [3], -98.4% (active); in assay [4] it was -58.2% (active); in assay [5], -77.4% (active); in assay [6], -82.5% (active). Besides, the values for the growth in assay [7], in [8] and in [9] were -53.4% (active), -51.6% (active) and -64.8% (active), respectively.
Regarding `C=C1CC[C@@H]2[C@]3(C)COC(c4cn[nH]c4-c4cccc(Cl)c4)O[C@@H]3CC[C@@]2(C)[C@@H]1C/C=C1/C(=O)OCC1O` (stereo partly specified), the growth was -79.8% (active) in [1]; -91.1% (active) in [2]; 37.9% in assay [3]; 0.166% (active) in assay [4]; -3.88% (active) in assay [5]; -60% (active) in assay [6]. Further, the growth in assay [7] was -19.2% (active); in assay [8], -92.7% (active); in assay [9], -35% (active).
As to `CC1(c2cc3cc(Br)ccc3oc2=O)NC(=O)c2c(/C=C/C(=O)OC3CC4CCC3(C)C4(C)C)cccc2N1` (stereo unspecified), the growth in assay [1] was 79.1%; in assay [2] it was 75.9%; in assay [3] it was 81.2%; in [4], 92.5%; in assay [5], 73.6%; in assay [6], 68.3%. The growth in assay [7] is 54.6%; in assay [8] it was 91.5%; in assay [9], 88.7%.
Consider `COc1c(F)ccc(C(=O)Nc2ccc3nc(NC(=O)C4CCCN(S(=O)(=O)c5ccc(C(F)(F)F)cc5)C4)sc3c2)c1F` (stereo unspecified), for which the growth in assay [1] was 94.4%; in [2] it was 81.3%; in [3], 91.9%; in assay [4], 94.6%; in assay [5], 78%; in [6], 76%. For the same compound, the results for the growth in assay [7], in assay [8] and in assay [9] were 75.3%, 62.9% and 84.2%, respectively.
For `O=C(NN1C(=O)/C(=C/C=C/c2ccc([N+](=O)[O-])o2)SC1=S)c1cccc(O)c1`, the growth is -89% (active) in assay [1]; -92.2% (active) in assay [2]; -66.9% (active) in assay [3]; -73.5% (active) in [4]; -49.3% (active) in assay [5]; -96.6% (active) in [6]. Also, the growth in [7] was -67.4% (active); in [8], -91.5% (active); in [9] it was -79.7% (active).
Turning to `OCC1(CCCc2ccccc2)CCCN(c2nccc3ccccc23)C1` (stereo unspecified), the growth in [1] is 14.9%; in [2], 37.7%; in assay [3], 82.5%; in assay [4] it was 72.6%; in assay [5] it was 34%; in assay [6], 22.9%. Besides, the growth was 39.7% in assay [7], 45.4% in [8] and 10.4% in assay [9].
Take `CCCSc1nc(Nc2ccc(S(N)(=O)=O)cc2)c(C#N)c(-c2ccc(Cl)cc2)n1`: the growth was 31.4% in [1]; -2.08% (active) in [2]; 21.9% in assay [3]; -2.6% (active) in assay [4]; 28.6% in assay [5]; 16.6% in assay [6]. Besides, the growth in assay [7] was 16.3%; in assay [8], -69.7% (active); in assay [9], 46.8%.
Regarding `CCCCn1c(O)c(N=Nc2nc(-c3cc4ccccc4oc3=O)cs2)c2cc(Br)ccc21`, the growth is 98.3% in assay [1]; 99.2% in assay [2]; 102% in assay [3]; 110% in assay [4]; 114% in assay [5]; 101% in assay [6]. Besides, the growth in assay [7] is 97.8%; in assay [8], 106%; in assay [9], 140%.
Take `COc1ccc2c(c1)c(-c1cc3nc(-c4cn(C)c5ncc(Br)cc45)cc(N)n3n1)cn2C`: the growth was -36.8% (active) in assay [1]; 0.447% (active) in [2]; -39.8% (active) in assay [3]; -21.1% (active) in assay [4]; -35.4% (active) in assay [5]; -72.1% (active) in assay [6]. Further, the figures for the growth in assay [7], in assay [8] and in assay [9] were -4.96% (active), -94.8% (active) and -74.6% (active), respectively.
On to `C=CC(=O)Nc1ccc(C)c(Oc2ccc(Cl)cc2)c1`, for which the growth in [1] was 55.9%; in [2], 41.7%; in assay [3], 48.4%; in [4] it was 63%; in [5], 20.5%; in assay [6] it was 3.62% (active). For the same compound, the figures for the growth in assay [7], in assay [8] and in assay [9] were 47.2%, 55.1% and 55.7%, respectively.
As for `COc1cccc(/C=C/c2nc3ccccc3c(=O)n2CC(=O)Nc2ccc(Cl)cc2)c1`, the growth is 82.7% in [1]; 54.9% in assay [2]; 75% in assay [3]; 71.4% in assay [4]; 47.4% in assay [5]; 97.2% in [6]. For the same compound, the growth in [7] was 28.5%; in [8], 9.62% (active); in assay [9], 86.4%.
Take `O=C(C1=CNC(=S)NC1c1ccc(O)cc1)c1cc2ccccc2oc1=O` (stereo unspecified): the growth in assay [1] is 102%; in [2] it was 95.7%; in assay [3] it was 106%; in assay [4] it was 91.4%; in [5], 108%; in [6] it was 90%. The growth in assay [7] was 101%; in [8] it was 109%; in assay [9], 102%.
